Screens as filed in PubChem.
An excerpt weighted towards active compounds, which were near 2.4% of everything screened.
POLI inh = blocks human DNA polymerase iota activity. Q9UNA4. Pol iota fluorescent replication assay, 10 min. Potency, µM (titrated, usually from 115 µM), actives largely listed as inhibitors. hit rate 1% among 390,000. AID 588590
Target sequence (Q9UNA4 whole entry, looked up): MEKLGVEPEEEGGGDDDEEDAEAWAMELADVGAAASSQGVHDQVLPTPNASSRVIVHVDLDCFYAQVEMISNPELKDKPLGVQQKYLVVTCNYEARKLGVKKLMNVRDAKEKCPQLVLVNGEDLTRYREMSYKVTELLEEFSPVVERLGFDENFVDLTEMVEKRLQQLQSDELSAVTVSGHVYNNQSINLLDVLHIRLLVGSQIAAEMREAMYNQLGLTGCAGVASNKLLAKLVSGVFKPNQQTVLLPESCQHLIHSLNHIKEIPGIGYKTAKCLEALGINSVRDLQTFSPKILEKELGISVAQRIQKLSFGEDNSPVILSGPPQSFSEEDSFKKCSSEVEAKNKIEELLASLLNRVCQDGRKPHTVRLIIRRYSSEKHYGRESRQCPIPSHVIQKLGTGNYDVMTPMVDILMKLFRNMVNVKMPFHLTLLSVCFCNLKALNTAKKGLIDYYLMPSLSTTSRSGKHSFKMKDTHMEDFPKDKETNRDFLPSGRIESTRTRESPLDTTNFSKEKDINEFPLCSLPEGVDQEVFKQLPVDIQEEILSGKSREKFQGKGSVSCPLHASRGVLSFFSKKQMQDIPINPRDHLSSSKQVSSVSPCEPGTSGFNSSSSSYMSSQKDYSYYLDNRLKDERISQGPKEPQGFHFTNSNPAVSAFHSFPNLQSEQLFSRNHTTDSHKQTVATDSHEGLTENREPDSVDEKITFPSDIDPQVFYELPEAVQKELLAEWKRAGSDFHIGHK
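Fluorescent replication assay read twice, at 0 min and 10 min after adding 50 nM (final) substrate. Enzyme (10 nM) and compounds were first incubated 15 min at room temperature; enzyme-free buffer wells were negative controls.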
Pol beta inh = blocks human DNA polymerase beta activity | P06746 | Pol beta primer extension/strand displacement, fluorescence kinetic | Potency, µM (top dose mostly 114 µM), actives largely listed as inhibitors | hit rate 1.3% among 340,000 | AID 485314
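Curves were derived by four-parameter Hill fits of normalized qHTS data. The kinetic fluorescent primer-extension read was taken at 0 and 10 min after 50 nM substrate, following a 15 min room-temperature preincubation of 10 nM enzyme with compounds.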
Pol kappa inh = DNA polymerase kappa (human) inhibition | purified Pol kappa, fluorescent DNA synthesis assay, 10 min | Potency, µM (series often up to 107 µM), usual class: inhibitors | hit rate 0.53% among 400,000 | AID 588579
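10 nM Pol kappa was preincubated with compounds for 15 min at room temperature. Reaction started with 50 nM (final) substrate. Fluorescence read kinetically at 0 and 10 min.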
WRN helicase inh = inhibitors of human WRN helicase; Q14191; WRN helicase unwinding, fluorescent forked duplex, kinetic; Potency, µM (doses to about 114 µM), actives largely listed as inhibitors; hit rate 0.46% among 360,000; AID 651768; note: nearly all actives have a fitted effect of over 55% in size
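Kinetic fluorescence helicase assay: unwinding of a quenched forked DNA duplex (100 nM final) with 2 mM ATP final raises red fluorescence (525/598 nm). Compounds sat 15 min at room temperature with 20 nM WRN beforehand.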
FEN1 inhibitor = blocks human flap endonuclease 1 | Recombinant FEN1 flap cleavage, fluorescence, 15 min | Potency, µM (doses to about 114 µM), hits mostly inhibitors | hit rate 0.35% among 390,000 | P39748; note: nearly all actives have a fitted effect of over 65% in size
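Concentration–response screening of FEN1 (10 nM): 15 min compound preincubation at room temperature, reaction started with 50 nM substrate and read at 0 and 15 min. Corrected, normalized data were fitted by a four-parameter Hill equation.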
Pol eta inh = blocks human DNA polymerase eta activity; Q9Y253; recombinant Pol eta, fluorescent DNA replication assay; Potency, µM (series often up to 114 µM), actives largely listed as inhibitors; hit rate 1.2% among 390,000
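Pol eta (10 nM) was preincubated with compounds for 15 min at room temperature, after which fluorescent replication substrate (50 nM final) was added to start the reaction. Fluorescence was read kinetically at 0 and 10 min.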
Of the large screens only hits and unclear results are named; the others gave an inactive call; ! = repeats disagree. Calls come from the whole dose curve; as a rule, active = well fitted curve in the direction sought with a large enough effect; inconclusive = small, poorly fitted or top-dose-only effect, or another doubt; inactive = no such curve, though single readings can be large; an effect the other way counts as inactive or inconclusive.

Cc1cnc(NC(=O)C2COc3ccccc3O2)s1 (stereo not given)	POLI inh inconclusive, Pol beta inh 50µM, Pol kappa inh inconclusive, Pol eta inh inconclusive
C/C=C1\C(OC2OC(CO)C(O)C(O)C2O)OC=C(C(=O)OC)C1CC(=O)OCC1C(C)C(OC(=O)CC2C(C(=O)OC)=COC(OC3OC(CO)C(O)C(O)C3O)/C2=C\C)CC1C(CO)CO (stereo not given)	POLI inh 79µM, Pol beta inh 25µM, Pol kappa inh 79µM, Pol eta inh inconclusive
O=C(Nc1nnc(SCCC2OCCO2)s1)C1CC(=O)N(c2ccc(F)cc2)C1 (stereo not given)	POLI inh inconclusive, Pol beta inh 45µM, WRN helicase inh inconclusive, Pol eta inh 20µM
CCC[C@@H]1CC2=CC(=O)CC[C@]2(C)[C@H]2CC[C@@]3(C)[C@@H](CC[C@@]34CCC(=O)O4)[C@H]12	none (no result: POLI inh, Pol beta inh, WRN helicase inh, FEN1 inhibitor, Pol eta inh)
O=C(CSc1nc2ccccc2c(=O)n1-c1ccccc1)N1CCC1	none
N#C/C(=C\c1ccncc1)c1nc2ccccc2[nH]1	none
O=C(COc1ccccc1C(=O)Nc1ccccc1)Nc1cccc([N+](=O)[O-])c1	none (no result: Pol beta inh, WRN helicase inh, Pol eta inh)
Cc1ccc(-c2nn(-c3ccccc3)cc2C2CC(c3cccs3)=NN2C(=O)CCCC(=O)O)cc1 (stereo not given)	WRN helicase inh inconclusive, FEN1 inhibitor 50µM, Pol eta inh inconclusive
O=C(CCCN1C(=O)S/C(=C/C=C/c2ccccc2)C1=O)Nc1ccc(C(=O)O)cc1	POLI inh inconclusive, Pol eta inh 89.1µM
Cc1cccc(CSc2cn(CC(=O)N3CCCCC3)c3ccccc23)c1	none (no result: WRN helicase inh)
COc1cc(C(C)=O)ccc1OCc1cn(CC(=O)c2ccc(O)cc2)nn1	POLI inh 4.5µM, FEN1 inhibitor inconclusive (no result: Pol beta inh)
CCN(CC)c1ccc(NC(=O)COc2ccc(-n3cnnn3)cc2)cc1	none (no result: Pol beta inh)
C/C(=N\NC(=O)c1ccc(-c2ccccc2)cc1)C1C(=O)c2ccccc2C1=O	POLI inh inconclusive, WRN helicase inh inconclusive, Pol eta inh 32µM
CC(=O)Nc1ccc(NC(=O)CC2Sc3ccccc3NC2=O)cc1 (stereo not given)	none (no result: WRN helicase inh)
COc1cccc(NC(=O)Cn2c(=O)n(CCc3cccc(C)c3)c(=O)c3ccccc32)c1	POLI inh 89.1µM, FEN1 inhibitor inconclusive (no result: WRN helicase inh)
O=S(=O)(c1cccc(F)c1)N1CCN(c2nc(-c3cccs3)nc3ccccc23)CC1	none (no result: Pol beta inh, WRN helicase inh, Pol eta inh)
N#CCCn1c(=O)c(-c2ccc(F)cc2)nc2cnc(N3CCNCC3)nc21	none (no result: POLI inh, Pol beta inh, WRN helicase inh, FEN1 inhibitor, Pol eta inh)
CC(=O)N1CCc2cc(CNC(=O)Nc3cc(Cl)ccc3C)ccc21	Pol beta inh 28µM (no result: WRN helicase inh)
CCOc1ccccc1NC(=O)CCNS(=O)(=O)c1ccc(NC(C)=O)cc1	none
COc1cc2cc(Oc3ccc4ccc(=O)oc4c3)c(=O)oc2cc1OC(=O)/C=C/c1ccccc1	none
COc1ccc(NS(=O)(=O)c2cccc(C(=O)NN=Cc3ccc(OC)cc3OC)c2)cc1	none (no result: Pol beta inh)
COc1cccc(OCCOc2ccc(/C=C3\C(=N)N4N=C(S(C)(=O)=O)SC4=NC3=O)cc2OC)c1	POLI inh inconclusive
CC(C)c1cccc(-c2ccc3c(c2)S(=O)(=O)c2cccc(C(=O)NCc4ccco4)c2C3=O)c1	POLI inh inconclusive, Pol kappa inh inconclusive, Pol eta inh 39.8µM (no result: Pol beta inh)
Cc1cc(/C(N)=N/OC(=O)c2cccc(Cl)c2)no1	Pol beta inh 89µM, WRN helicase inh inconclusive
COc1cc(C(=O)N/N=C/c2ccc3c(c2)c2ccccc2n3C)ccc1O	POLI inh 18µM, Pol beta inh 25µM, Pol kappa inh inconclusive, Pol eta inh 16µM
COc1ccc(C2Nc3ccccc3C(=O)N2Cc2ccccc2)cc1COc1ccc([N+](=O)[O-])c(C)c1 (stereo not given)	none (no result: Pol beta inh, WRN helicase inh, Pol eta inh)
CCCN1CCC(=O)N(CCN=[N+]=[N-])CC1	Pol beta inh 32µM
O=S(=O)(c1ccc2c(c1)CCCC2)N1CCN(c2nc(-c3ccccc3)nc3ccccc23)CC1	none (no result: Pol beta inh, WRN helicase inh, Pol eta inh)
COC1=CC(=O)c2ccccc2C1=O	POLI inh 14µM, FEN1 inhibitor 10µM, Pol eta inh inconclusive (no result: Pol beta inh)
CCCCNS(=O)(=O)c1cc(-c2nn(C)c(=O)c3ccccc23)ccc1C	POLI inh inconclusive, Pol beta inh 35µM, Pol kappa inh inconclusive, Pol eta inh inconclusive
Cc1cc(=O)oc2cc(Oc3ccc([N+](=O)[O-])cc3[N+](=O)[O-])ccc12	POLI inh 79.4µM, Pol eta inh inconclusive
O=C(CCc1ccccc1)NNC(=O)c1ccc(NC(=O)c2ccccc2)cc1	POLI inh inconclusive, Pol beta inh 22µM, Pol eta inh inconclusive
COc1cccc(/C=N/Nc2nnc(C)n2N)c1O	POLI inh 4µM
CCOC(=O)CCS(=O)(=O)c1nc(-c2ccccc2)cc(C(F)(F)F)n1	WRN helicase inh inconclusive
COCCN1Cc2cccc(C(=O)Nc3ccc(C)c(C)c3)c2C1=O	none
